From PMC11006913

What was measured:
Assay in all cases: PBM; 200 nM protein, PBS
Settings in all cases: dsDNA, one strand shown
HESX1 [1] = biological target: HESX1 (Homo sapiens, UniProt Q9UBX0 95-180, R165K)
SHOX [2] = biological target: SHOX (Homo sapiens, UniProt O15266 103-189)
ALX4 = ALX4 (Homo sapiens, UniProt Q9H161 200-286, Q225E)
HESX1 [3] = biological target: HESX1 (Homo sapiens, UniProt Q9UBX0 95-180)
MSX2 = MSX2 (Homo sapiens, UniProt P35548 130-214, R199I)
ALX1 [4] = biological target: ALX1 (Homo sapiens, UniProt Q15699 118-204, L144V)
ALX3 [5] = biological target: ALX3 (Homo sapiens, UniProt O95076 139-225, N203Q)
SHOX [6] = biological target: SHOX (Homo sapiens, UniProt O15266 103-189, R173C)
ALX1 [7] = biological target: ALX1 (Homo sapiens, UniProt Q15699 118-204, L144R)
ALX3 [8] = biological target: ALX3 (Homo sapiens, UniProt O95076 139-225)
PROP1 [9] = biological target: PROP1 (Homo sapiens, UniProt O75360 56-141)
HESX1 [10] = biological target: HESX1 (Homo sapiens, UniProt Q9UBX0 95-180, R109Q)
PROP1 [11] = biological target: PROP1 (Homo sapiens, UniProt O75360 56-141, R99H)
ALX3 [12] = biological target: ALX3 (Homo sapiens, UniProt O95076 139-225, L168Q)
HESX1 [13] = biological target: HESX1 (Homo sapiens, UniProt Q9UBX0 95-180, P111T)
ALX3 [14] = biological target: ALX3 (Homo sapiens, UniProt O95076 139-225, L168V)
PROP1 [15] = biological target: PROP1 (Homo sapiens, UniProt O75360 56-141, F88S)
HESX1 [16] = biological target: HESX1 (Homo sapiens, UniProt Q9UBX0 95-180, F115L)
ALX1 [17] = biological target: ALX1 (Homo sapiens, UniProt Q15699 118-204)
ALX3 [18] = biological target: ALX3 (Homo sapiens, UniProt O95076 139-225, N203S)
Sequence of ALX3 (Homo sapiens, UniProt O95076 139-225, N203S) (O95076 139-225 N203S): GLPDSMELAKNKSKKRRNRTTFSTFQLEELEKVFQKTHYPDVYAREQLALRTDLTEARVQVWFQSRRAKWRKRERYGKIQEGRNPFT

Sequence of SHOX (Homo sapiens, UniProt O15266 103-189) (O15266 103-189): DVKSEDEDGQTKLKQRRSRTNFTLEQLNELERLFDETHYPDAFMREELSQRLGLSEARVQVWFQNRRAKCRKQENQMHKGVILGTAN
Sequence of HESX1 (Homo sapiens, UniProt Q9UBX0 95-180, P111T) (Q9UBX0 95-180 P111T): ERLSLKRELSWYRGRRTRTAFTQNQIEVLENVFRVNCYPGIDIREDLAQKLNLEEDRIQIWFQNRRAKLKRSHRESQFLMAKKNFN
Sequence of MSX2 (P35548 130-214 R199I): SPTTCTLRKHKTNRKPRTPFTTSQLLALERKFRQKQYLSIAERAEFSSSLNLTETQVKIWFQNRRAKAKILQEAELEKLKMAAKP
Sequence of HESX1 (Homo sapiens, UniProt Q9UBX0 95-180, R165K) (Q9UBX0 95-180 R165K): as the sequence (Q9UBX0 95-180 P111T) above, with T17P, R71K counted along it
Sequence of PROP1 (Homo sapiens, UniProt O75360 56-141, F88S) (O75360 56-141 F88S): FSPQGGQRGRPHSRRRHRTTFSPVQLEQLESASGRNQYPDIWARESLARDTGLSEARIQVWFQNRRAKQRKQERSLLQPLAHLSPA
Sequence of ALX3 (Homo sapiens, UniProt O95076 139-225) (O95076 139-225): as the sequence (O95076 139-225 N203S) above, with S65N counted along it
Sequence of ALX1 (Homo sapiens, UniProt Q15699 118-204, L144R) (Q15699 118-204 L144R): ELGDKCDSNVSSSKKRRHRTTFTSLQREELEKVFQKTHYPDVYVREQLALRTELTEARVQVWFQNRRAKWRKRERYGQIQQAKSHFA
Sequence of ALX1 (Homo sapiens, UniProt Q15699 118-204) (Q15699 118-204): as the sequence (Q15699 118-204 L144R) above, with R27L counted along it
Sequence of PROP1 (Homo sapiens, UniProt O75360 56-141) (O75360 56-141): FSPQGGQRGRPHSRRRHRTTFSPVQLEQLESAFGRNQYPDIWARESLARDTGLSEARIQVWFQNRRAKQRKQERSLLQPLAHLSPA
Sequence of PROP1 (Homo sapiens, UniProt O75360 56-141, R99H) (O75360 56-141 R99H): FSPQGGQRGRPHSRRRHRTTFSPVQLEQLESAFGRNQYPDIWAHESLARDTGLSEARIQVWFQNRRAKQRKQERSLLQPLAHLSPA
Sequence of HESX1 (Homo sapiens, UniProt Q9UBX0 95-180) (Q9UBX0 95-180): as the sequence (Q9UBX0 95-180 P111T) above, with T17P counted along it
Sequence of ALX3 (Homo sapiens, UniProt O95076 139-225, L168Q) (O95076 139-225 L168Q): as the sequence (O95076 139-225 N203S) above, with L30Q, S65N counted along it
Sequence of ALX1 (Homo sapiens, UniProt Q15699 118-204, L144V) (Q15699 118-204 L144V): as the sequence (Q15699 118-204 L144R) above, with R27V counted along it
Sequence of ALX4 (Q9H161 200-286 Q225E): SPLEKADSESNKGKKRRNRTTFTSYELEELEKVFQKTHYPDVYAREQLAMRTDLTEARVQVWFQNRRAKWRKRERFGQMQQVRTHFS
Sequence of HESX1 (Homo sapiens, UniProt Q9UBX0 95-180, R109Q) (Q9UBX0 95-180 R109Q): as the sequence (Q9UBX0 95-180 P111T) above, with R15Q, T17P counted along it
Sequence of HESX1 (Homo sapiens, UniProt Q9UBX0 95-180, F115L) (Q9UBX0 95-180 F115L): as the sequence (Q9UBX0 95-180 P111T) above, with T17P, F21L counted along it
Sequence of ALX3 (Homo sapiens, UniProt O95076 139-225, L168V) (O95076 139-225 L168V): as the sequence (O95076 139-225 N203S) above, with L30V, S65N counted along it
Sequence of ALX3 (Homo sapiens, UniProt O95076 139-225, N203Q) (O95076 139-225 N203Q): as the sequence (O95076 139-225 N203S) above, with S65Q counted along it
Sequence of SHOX (Homo sapiens, UniProt O15266 103-189, R173C) (O15266 103-189 R173C): as the sequence (O15266 103-189) above, with R71C counted along it

Q: Which results are given for CAATTATC?
A: binding signal (HESX1 [1]): 13 upbm affinity estimate (log intensity, higher = more binding, comparable within an allelic series); binding signal (SHOX [2]): 11.8 upbm affinity estimate (log intensity, higher = more binding, comparable within an allelic series); binding signal (ALX4): 13.2 upbm affinity estimate (log intensity, higher = more binding, comparable within an allelic series); binding signal (HESX1 [3]): 13.1 upbm affinity estimate (log intensity, higher = more binding, comparable within an allelic series); binding signal (MSX2): 13 upbm affinity estimate (log intensity, higher = more binding, comparable within an allelic series); binding signal (ALX1 [4]): 11.7 upbm affinity estimate (log intensity, higher = more binding, comparable within an allelic series); binding signal (ALX3 [5]): 8.4 upbm affinity estimate (log intensity, higher = more binding, comparable within an allelic series); binding signal (SHOX [6]): 9.58 upbm affinity estimate (log intensity, higher = more binding, comparable within an allelic series); binding signal (ALX1 [7]): 11.4 upbm affinity estimate (log intensity, higher = more binding, comparable within an allelic series); binding signal (ALX3 [8]): 12.5 upbm affinity estimate (log intensity, higher = more binding, comparable within an allelic series); binding signal (PROP1 [9]): 11.5 upbm affinity estimate (log intensity, higher = more binding, comparable within an allelic series); binding signal (HESX1 [10]): 9.41 upbm affinity estimate (log intensity, higher = more binding, comparable within an allelic series); binding signal (PROP1 [11]): 11.7 upbm affinity estimate (log intensity, higher = more binding, comparable within an allelic series); binding signal (ALX3 [12]): 10.6 upbm affinity estimate (log intensity, higher = more binding, comparable within an allelic series); binding signal (HESX1 [13]): 11.4 upbm affinity estimate (log intensity, higher = more binding, comparable within an allelic series); binding signal (ALX3 [14]): 10.1 upbm affinity estimate (log intensity, higher = more binding, comparable within an allelic series); binding signal (PROP1 [15]): 7.73 upbm affinity estimate (log intensity, higher = more binding, comparable within an allelic series); binding signal (HESX1 [16]): 8 upbm affinity estimate (log intensity, higher = more binding, comparable within an allelic series); binding signal (ALX1 [17]): 12.3 upbm affinity estimate (log intensity, higher = more binding, comparable within an allelic series); binding signal (ALX3 [18]): 8.56 upbm affinity estimate (log intensity, higher = more binding, comparable within an allelic series)

Q: What does the source list for AATTAACA?
A: binding signal (HESX1 [1]): 11.9 upbm affinity estimate (log intensity, higher = more binding, comparable within an allelic series); binding signal (SHOX [2]): 11.9 upbm affinity estimate (log intensity, higher = more binding, comparable within an allelic series); binding signal (ALX4): 13.2 upbm affinity estimate (log intensity, higher = more binding, comparable within an allelic series); binding signal (HESX1 [3]): 12 upbm affinity estimate (log intensity, higher = more binding, comparable within an allelic series); binding signal (MSX2): 12.4 upbm affinity estimate (log intensity, higher = more binding, comparable within an allelic series); binding signal (ALX1 [4]): 11.7 upbm affinity estimate (log intensity, higher = more binding, comparable within an allelic series); binding signal (ALX3 [5]): 8.55 upbm affinity estimate (log intensity, higher = more binding, comparable within an allelic series); binding signal (SHOX [6]): 9.76 upbm affinity estimate (log intensity, higher = more binding, comparable within an allelic series); binding signal (ALX1 [7]): 11.3 upbm affinity estimate (log intensity, higher = more binding, comparable within an allelic series); binding signal (ALX3 [8]): 12.5 upbm affinity estimate (log intensity, higher = more binding, comparable within an allelic series); binding signal (PROP1 [9]): 11.3 upbm affinity estimate (log intensity, higher = more binding, comparable within an allelic series); binding signal (HESX1 [10]): 9.41 upbm affinity estimate (log intensity, higher = more binding, comparable within an allelic series); binding signal (PROP1 [11]): 11.1 upbm affinity estimate (log intensity, higher = more binding, comparable within an allelic series); binding signal (ALX3 [12]): 10.6 upbm affinity estimate (log intensity, higher = more binding, comparable within an allelic series); binding signal (HESX1 [13]): 10.7 upbm affinity estimate (log intensity, higher = more binding, comparable within an allelic series); binding signal (ALX3 [14]): 10.2 upbm affinity estimate (log intensity, higher = more binding, comparable within an allelic series); binding signal (PROP1 [15]): 7.88 upbm affinity estimate (log intensity, higher = more binding, comparable within an allelic series); binding signal (HESX1 [16]): 8.02 upbm affinity estimate (log intensity, higher = more binding, comparable within an allelic series); binding signal (ALX1 [17]): 12.4 upbm affinity estimate (log intensity, higher = more binding, comparable within an allelic series); binding signal (ALX3 [18]): 8.67 upbm affinity estimate (log intensity, higher = more binding, comparable within an allelic series)

Q: What does the source list for GGCAGGCC?
A: binding signal (HESX1 [1]): 6.38 upbm affinity estimate (log intensity, higher = more binding, comparable within an allelic series); binding signal (HESX1 [3]): 6.43 upbm affinity estimate (log intensity, higher = more binding, comparable within an allelic series); binding signal (ALX1 [4]): 6.33 upbm affinity estimate (log intensity, higher = more binding, comparable within an allelic series); binding signal (ALX1 [7]): 6.11 upbm affinity estimate (log intensity, higher = more binding, comparable within an allelic series); binding signal (HESX1 [10]): 6.29 upbm affinity estimate (log intensity, higher = more binding, comparable within an allelic series); binding signal (HESX1 [13]): 6.43 upbm affinity estimate (log intensity, higher = more binding, comparable within an allelic series); binding signal (HESX1 [16]): 6.33 upbm affinity estimate (log intensity, higher = more binding, comparable within an allelic series); binding signal (ALX1 [17]): 6.33 upbm affinity estimate (log intensity, higher = more binding, comparable within an allelic series)

Q: Which binding signal (HESX1 [1]) does the source give for ACTAATTA here?
A: The binding signal was 13.9 upbm affinity estimate (log intensity, higher = more binding, comparable within an allelic series).

Q: What about the binding signal (SHOX [2]) of the same sequence?
A: The binding signal was 13.2 upbm affinity estimate (log intensity, higher = more binding, comparable within an allelic series).

Q: What about the binding signal (ALX4) of the same sequence?
A: Its binding signal is 14.3 upbm affinity estimate (log intensity, higher = more binding, comparable within an allelic series).

Q: And the binding signal (HESX1 [3])?
A: Its binding signal is 13.5 upbm affinity estimate (log intensity, higher = more binding, comparable within an allelic series).

Q: And the binding signal (MSX2)?
A: Its binding signal is 13.5 upbm affinity estimate (log intensity, higher = more binding, comparable within an allelic series).

Q: What about the binding signal (ALX1 [4]) of the same sequence?
A: The binding signal was 12.4 upbm affinity estimate (log intensity, higher = more binding, comparable within an allelic series).

Q: And the binding signal (ALX3 [5])?
A: The binding signal was 8.59 upbm affinity estimate (log intensity, higher = more binding, comparable within an allelic series).

Q: And the binding signal (SHOX [6])?
A: Its binding signal is 10.6 upbm affinity estimate (log intensity, higher = more binding, comparable within an allelic series).

Q: What about the binding signal (ALX1 [7]) of the same sequence?
A: Its binding signal is 12 upbm affinity estimate (log intensity, higher = more binding, comparable within an allelic series).

Q: And the binding signal (ALX3 [8])?
A: Its binding signal is 12.9 upbm affinity estimate (log intensity, higher = more binding, comparable within an allelic series).

Q: What about the binding signal (PROP1 [9]) of the same sequence?
A: Its binding signal is 12.2 upbm affinity estimate (log intensity, higher = more binding, comparable within an allelic series).

Q: And the binding signal (HESX1 [10])?
A: Its binding signal is 10.5 upbm affinity estimate (log intensity, higher = more binding, comparable within an allelic series).

Q: What about the binding signal (PROP1 [11]) of the same sequence?
A: The binding signal was 12.4 upbm affinity estimate (log intensity, higher = more binding, comparable within an allelic series).

Q: What about the binding signal (ALX3 [12]) of the same sequence?
A: The binding signal was 11.5 upbm affinity estimate (log intensity, higher = more binding, comparable within an allelic series).

Q: What about the binding signal (HESX1 [13]) of the same sequence?
A: Its binding signal is 12.4 upbm affinity estimate (log intensity, higher = more binding, comparable within an allelic series).

Q: What about the binding signal (ALX3 [14]) of the same sequence?
A: The binding signal was 11.2 upbm affinity estimate (log intensity, higher = more binding, comparable within an allelic series).

Q: What about the binding signal (PROP1 [15]) of the same sequence?
A: Its binding signal is 8.34 upbm affinity estimate (log intensity, higher = more binding, comparable within an allelic series).

Q: What about the binding signal (HESX1 [16]) of the same sequence?
A: Its binding signal is 8.35 upbm affinity estimate (log intensity, higher = more binding, comparable within an allelic series).

Q: And the binding signal (ALX1 [17])?
A: Its binding signal is 13 upbm affinity estimate (log intensity, higher = more binding, comparable within an allelic series).

Q: What about the binding signal (ALX3 [18]) of the same sequence?
A: The binding signal was 8.73 upbm affinity estimate (log intensity, higher = more binding, comparable within an allelic series).

Q: For CTCAATTA, which binding signal (HESX1 [1]) is on record?
A: The binding signal was 12.7 upbm affinity estimate (log intensity, higher = more binding, comparable within an allelic series).

Q: What about the binding signal (SHOX [2]) of the same sequence?
A: The binding signal was 12 upbm affinity estimate (log intensity, higher = more binding, comparable within an allelic series).

Q: What about the binding signal (ALX4) of the same sequence?
A: Its binding signal is 13.1 upbm affinity estimate (log intensity, higher = more binding, comparable within an allelic series).

Q: And the binding signal (HESX1 [3])?
A: The binding signal was 12.7 upbm affinity estimate (log intensity, higher = more binding, comparable within an allelic series).

Q: And the binding signal (MSX2)?
A: Its binding signal is 12.7 upbm affinity estimate (log intensity, higher = more binding, comparable within an allelic series).

Q: What about the binding signal (ALX1 [4]) of the same sequence?
A: The binding signal was 11.8 upbm affinity estimate (log intensity, higher = more binding, comparable within an allelic series).

Q: And the binding signal (ALX3 [5])?
A: Its binding signal is 8.29 upbm affinity estimate (log intensity, higher = more binding, comparable within an allelic series).

Q: What about the binding signal (SHOX [6]) of the same sequence?
A: Its binding signal is 9.56 upbm affinity estimate (log intensity, higher = more binding, comparable within an allelic series).

Q: What about the binding signal (ALX1 [7]) of the same sequence?
A: The binding signal was 11.5 upbm affinity estimate (log intensity, higher = more binding, comparable within an allelic series).

Q: And the binding signal (ALX3 [8])?
A: The binding signal was 12.5 upbm affinity estimate (log intensity, higher = more binding, comparable within an allelic series).

Q: And the binding signal (PROP1 [9])?
A: The binding signal was 11.5 upbm affinity estimate (log intensity, higher = more binding, comparable within an allelic series).

Q: And the binding signal (HESX1 [10])?
A: Its binding signal is 9.12 upbm affinity estimate (log intensity, higher = more binding, comparable within an allelic series).

Q: And the binding signal (PROP1 [11])?
A: The binding signal was 11.6 upbm affinity estimate (log intensity, higher = more binding, comparable within an allelic series).

Q: And the binding signal (ALX3 [12])?
A: The binding signal was 10.5 upbm affinity estimate (log intensity, higher = more binding, comparable within an allelic series).

Q: And the binding signal (HESX1 [13])?
A: The binding signal was 11.2 upbm affinity estimate (log intensity, higher = more binding, comparable within an allelic series).

Q: What about the binding signal (ALX3 [14]) of the same sequence?
A: Its binding signal is 9.95 upbm affinity estimate (log intensity, higher = more binding, comparable within an allelic series).

Q: What about the binding signal (PROP1 [15]) of the same sequence?
A: Its binding signal is 7.64 upbm affinity estimate (log intensity, higher = more binding, comparable within an allelic series).

Q: And the binding signal (HESX1 [16])?
A: Its binding signal is 7.72 upbm affinity estimate (log intensity, higher = more binding, comparable within an allelic series).

Q: And the binding signal (ALX1 [17])?
A: The binding signal was 12.4 upbm affinity estimate (log intensity, higher = more binding, comparable within an allelic series).

Q: What about the binding signal (ALX3 [18]) of the same sequence?
A: The binding signal was 8.43 upbm affinity estimate (log intensity, higher = more binding, comparable within an allelic series).
